These results are taken from PubChem BioAssay (EPA / NIEHS).

Active and inactive are the calls of the source. Rule for the calls: active = hit-call score of the fitted dose curve at least 0.9, where 1 is the maximum; inactive = score below 0.9.

The assay can be described thus: APR_HepG2_MitoMass_1hr: Apredica 1-hour HepG2 Assay for Mitochondrial Mass (AID 2282674). To be noted: high-content imaging, actives raise or lower the signal. The protocol: APR_HepG2_1hr is a cell-based, multiplexed-readout assay that uses HepG2, a human liver cell line, with measurements taken at 1 hour after chemical dosing in a 384-well plate.APR_HepG2_MitoMass_1hr is one of 10 assay component(s) measured or calculated from the APR_HepG2_1hr assay. It is designed to make measurements of cell phenotype, a form of morphology reporter, as detected with fluorescence intensity signals by HCS Fluorescent Imaging technology.Data from the assay component APR_HepG2_MitoMass_1hr was analyzed into 1 assay endpoint. This assay endpoint, APR_HepG2_MitoMass_1hr, was analyzed with bidirectional fitting relative to DMSO as the negative control and baseline of activity. Using a type of morphology reporter, gain or loss-of-signal activity can be used to understand changes in the signaling. Furthermore, this assay endpoint can be referred to as a primary readout, because this assay has produced multiple assay endpoints where this one serves a signaling function. To generalize the intended target to other relatable targets, this assay endpoint is annotated to the cell morphology intended target family, where the subfamily is organelle conformation.
Cells were treated with dimethyl sulfoxide (DMSO) as a solvent control at a final concentration of 0.5% v/v or with compounds in DMSO with a resulting final DMSO concentration of 0.5% v/v. Compound treatment was done at concentrations of 0.39, 0.78, 1.56, 3.12, 6.24, 12.5, 25, 50, 100, and 200 uM in duplicate on each plate. Cells were treated with compounds for 1, 24, or 72 hr. Carbonyl […] m-chloro-phenylhydrazone (CCCP) and taxol were used as positive controls for mitochondrial function and cytoskeletal stability, respectively; DMSO served as the negative control for this experiment. Cells were fixed by the direct addition of 50 uL formaldehyde in Hank's Balanced Salt Solution (HBSS) to a final concentration of 3.7%. After incubation in the fixation medium for 30 min at room temperature (293-298 K), cells were rinsed twice with HBSS and treated with cell permeabilization buffer (16 uL of 0.5% Triton X-100) for 10 min at room temperature (293-298 K) before labeling. For mitochondrial membrane potential and mitochondrial measurements, pre-fixed cells were incubated with 50 uL of MitoTracker Red CMXRos (Invitrogen) at a concentration of 250 nM for 30 min before fixation. In the remaining cases, post-fixed cells were labeled by incubation with a multiplexed mixture of primary antibodies in HBSS for 60 min at room temperature (293-298 K) to detect immunoreactivity of c-Jun (1:500), phospho-histone H3 (1:100), phospho-histone H2A.x (1:200), p53 (1:400), alpha-tubulin (1:200) and Hoechst 33342 (2 ug/mL). Cells were labeled for multiplexed imaging on two separate plates: a) Hoechst 33342, MitoTracker Red, phospho-histone H3, and alpha-tubulin, and b) Hoechst 33342, phospho-histone H2A.x, and c-Jun. A final rinse with HBSS (50 uL) was performed before analysis. The primary and secondary antibodies for the proteins were phospho-histone H3 (rabbit anti-phospho-histone H3 and FITC-donkey anti-rabbit IgG), phospho-histone H2A.x (mouse anti-phospho-histone H2A.x and FITC-donkey anti-mouse IgG), c-Jun (rabbit anti-phospho-c-Jun and Cy3-donkey anti-rabbit IgG), p53 (sheep anti-p53 and Cy5-donkey anti-sheep IgG), alpha-tubulin (mouse anti-alpha-tubulin and Cy5-donkey anti-mouse IgG). These antibodies are available as the CellCiphr HepG2 assay kit (Millipore).Digital images of each well were captured using a Cellomics ArrayScan VTI (Thermo Scientific Cellomics) (0.8 NA objective, 0.63x optical coupler, and XF-93 filter set) at 20x magnification. The images were acquired using the autofocus feature of the ArrayScan instrument, which entails the following steps. First, the camera focuses on channel 1 (Hoechst 33342), where nuclei are identified. Second, a Z offset of 1 um is used for capturing mitochondria (MitoTracker Red). Third, a Z offset of -2 um is used for capturing the cytoskeleton (tubulin). […]
For `CCCSP(=O)(OCC)Oc1ccc(Br)cc1Cl` (stereo not given), the outcome was inactive.

In the case of `CCOC(=O)COc1cc(-c2nn(C)c(OC(F)F)c2Cl)c(F)cc1Cl`, the compound was classed as inactive.

Consider `CC(Oc1cccc(Cl)c1)C(=O)O` (stereo not given), for which the call was inactive.

Turning to `COP(=O)(OC)SCn1c(=O)oc2cc(Cl)cnc21`, the result was inactive.

Take `Cc1ccn2nc(S(=O)(=O)Nc3c(F)cccc3F)nc2n1`: the call was inactive.

On to `Nc1nc(N)nc(NC2CC2)n1`, for which the result was inactive.

In the case of `CCCCSP(=O)(SCCCC)SCCCC`, the call was inactive.

As for `CCCCN(CC)c1c([N+](=O)[O-])cc(C(F)(F)F)cc1[N+](=O)[O-]`, the compound was called inactive.

For the compound `CCOP(=S)(OCC)Oc1cc(C)nc(C(C)C)n1`, the compound was called inactive.

For the compound `CN(C)NC(=O)CCC(=O)O`, the compound was called inactive.

Consider `CCOP(=S)(OCC)Oc1ccc2c(C)c(Cl)c(=O)oc2c1`, for which the result was inactive.

On to `CC1=NNC(=O)N(/N=C/c2cccnc2)C1`, for which the result was inactive.

On to `CNc1cnn(-c2cccc(C(F)(F)F)c2)c(=O)c1Cl`, for which the compound was classed as inactive.

`CCCSP(=O)(OCC)SCCC`: the result was inactive.

With `CC(C)=CC1C(C(=O)OCN2C(=O)C3=C(CCCC3)C2=O)C1(C)C` (stereo not given), the result was inactive.

Consider `COc1cccc(C(=O)NN(C(=O)c2cc(C)cc(C)c2)C(C)(C)C)c1C`, for which the compound was called inactive.

Turning to `COP(=O)(NC(C)=O)SC` (stereo not given), the compound was classed as inactive.

For the compound `CCc1cccc(CC)c1N(COC)C(=O)CCl`, the result was inactive.

Consider `CCOP(=S)(OCC)SCCSCC`, for which the compound was classed as inactive.

For `S=C1NCCN1`, the call was inactive.

With `CCCCOC(=O)c1ccccc1C(=O)O`, the compound was called inactive.

With `COP(=O)(OC)C(O)C(Cl)(Cl)Cl` (stereo not given), the outcome was inactive.

As to `CC(C)[C@H](C(=O)O[C@H](C#N)c1cccc(Oc2ccccc2)c1)c1ccc(Cl)cc1`, the outcome was inactive.

Regarding `CCOP(=S)(OCC)Oc1ccc([N+](=O)[O-])cc1`, the compound was classed as inactive.

Turning to `C#CCC1=C(C)C(OC(=O)C2C(C=C(C)C)C2(C)C)CC1=O` (stereo not given), the compound was classed as inactive.

For `CCC(=O)Nc1ccc(Cl)c(Cl)c1`, the outcome was inactive.

In the case of `C[Si](Cn1cncn1)(c1ccc(F)cc1)c1ccc(F)cc1`, the call was inactive.

With `CCOP(=O)(OCC)Oc1cc(C)nc(C(C)C)n1`, the compound was classed as inactive.

On to `C=C(C)[C@H]1Cc2c(ccc3c2O[C@@H]2COc4cc(OC)c(OC)cc4[C@@H]2C3=O)O1`, for which the call was inactive.

Consider `CC1(C(=O)Nc2ccc(O)c(Cl)c2Cl)CCCCC1`, for which the compound was classed as inactive.

With `CC(C1CC1)C(O)(Cn1cncn1)c1ccc(Cl)cc1` (stereo not given), the compound was classed as inactive.

As for `CNC(=O)Oc1cccc2c1OC(C)(C)O2`, the compound was called inactive.

As for `CCC(CC)Nc1c([N+](=O)[O-])cc(C)c(C)c1[N+](=O)[O-]`, the compound was called inactive.

Regarding `CCOP(=O)(NC(C)C)Oc1ccc(SC)c(C)c1` (stereo not given), the result was inactive.

Consider `CCCOc1nn(C(=O)NS(=O)(=O)c2ccccc2C(=O)OC)c(=O)n1C`, for which the outcome was inactive.

`CCNc1nc(Cl)nc(NC(C)(C)C#N)n1`: the compound was classed as inactive.

In the case of `CCC(=NOC/C=C/Cl)C1=C(O)CC(C2CCOCC2)CC1=O` (stereo not given), the call was inactive.

Regarding `CN1COCN(Cc2cnc(Cl)s2)C1=N[N+](=O)[O-]`, the call was inactive.

Consider `C#CC(C)(C)NC(=O)c1cc(Cl)cc(Cl)c1`, for which the outcome was inactive.

Regarding `CCCOCC(=Nc1ccc(Cl)cc1C(F)(F)F)n1ccnc1`, the outcome was inactive.
